Data: PubChem BioAssay AID1159580 (chemical genetic matrix, 2015)
Hit rate of the full screen: of about 5,500 compounds, about 2,000 (36%) were called active. Inconclusive results (about 18%) are left out. The list shows a part of the results. Values without a mark were called inactive. Rule as the data show it: active = normalized growth mostly below about 0.91 (no sharp cut-off); inconclusive = no clear call, values can overlap the other calls; inactive = mostly above about 0.92.

Test: chemical genetic growth profiling, strain panel (AID 1159580);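 also: tested at 20 µM; growth read once vehicle control cultures reached saturation at 30 °C; 1 = growth at the plate median or of vehicle wells; lower values mean less growth of the strain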
Conditions: S. cerevisiae deletion strains, growth OD

O=C(c1ccc(OCCN2CCCCC2)cc1)c1c(-c2ccc(O)cc2)sc2cc(O)ccc12
normalized growth (locus YAL021C, strain ccr4, hits give low values): 0.971 | normalized growth (locus YAL026C, strain drs2, hits give low values): 0.987 | normalized growth (locus YAL030W, strain snc1, hits give low values): 1.01 | normalized growth (locus YAL040C, strain CLN3, hits give low values): 1.02 | normalized growth (locus YBL061C, strain skt5, hits give low values): 1.01 | normalized growth (locus YBR009C, strain hhf1, hits give low values): 1 | normalized growth (locus YBR023C, strain chs3, hits give low values): 1.01 | normalized growth (locus YBR171W, strain sec66, hits give low values): 1.04 | normalized growth (locus YBR231C, strain swc5, hits give low values): 0.989 | normalized growth (locus YBR279W, strain paf1, hits give low values): 1.02 | normalized growth (locus YCL011C, strain gbp2, hits give low values): 1.02 | normalized growth (locus YCL016C, strain dcc1, hits give low values): 1 | normalized growth (locus YCL061C, strain MRC1 (second series), hits give low values): 0.998 | normalized growth (locus YCL061C, strain MRC1, hits give low values): 1.01 | normalized growth (locus YCL069W, strain vba3, hits give low values): 1.03 | normalized growth (locus YCR088W, strain abp1, hits give low values): 1.02 | normalized growth (locus YDL005C, strain med2, hits give low values): 1.04 | normalized growth (locus YDL040C, strain nat1, hits give low values): 1.02 | normalized growth (locus YDR001C, strain nth1, hits give low values): 1.02 | normalized growth (locus YDR069C, strain doa4, hits give low values): 1.01 | normalized growth (locus YDR137W, strain rgp1, hits give low values): 1.09 | normalized growth (locus YDR150W, strain NUM1, hits give low values): 0.977 | normalized growth (locus YDR159W, strain sac3, hits give low values): 0.984 | normalized growth (locus YDR195W, strain ref2): 1.01 | normalized growth (locus YDR297W, strain sur2, hits give low values): 1.01 | normalized growth (locus YDR334W, strain swr1, hits give low values): 1.02 | normalized growth (locus YDR335W, strain msn5, hits give low values): 1.03 | normalized growth (locus YDR363W, strain ESC2, hits give low values): 0.983 | normalized growth (locus YDR392W, strain spt3, hits give low values): 0.41 (active) | normalized growth (locus YEL003W, strain gim4, hits give low values): 1.02 | normalized growth (locus YEL037C, strain rad23, hits give low values): 1.04 | normalized growth (locus YEL061C, strain CIN8 (second series), hits give low values): 1.03 | normalized growth (locus YER002W, strain NOP16, hits give low values): 1 | normalized growth (locus YER015W, strain faa2, hits give low values): 1.01 | normalized growth (locus YER016W, strain bim1, hits give low values): 1.01 | normalized growth (locus YER111C, strain swi4, hits give low values): 1.03 | normalized growth (locus YER155C, strain BEM2 (second series), hits give low values): 0.608 (active) | normalized growth (locus YFR010W, strain ubp6, hits give low values): 1.04 | normalized growth (locus YGL167C, strain pmr1, hits give low values): 1.03 | normalized growth (locus YGL173C, strain kem1, hits give low values): 1.01 | normalized growth (locus YGL227W, strain vid30, hits give low values): 1.01 | normalized growth (locus YGL240W, strain doc1, hits give low values): 0.967 | normalized growth (locus YGL253W, strain hxk2, hits give low values): 1.02 | normalized growth (locus YHR013C, strain ard1, hits give low values): 0.958 | normalized growth (locus YHR027C, strain rpn1, hits give low values): 1.01 | normalized growth (locus YHR030C, strain SLT2, hits give low values): 0.968 | normalized growth (locus YHR079C, strain IRE1, hits give low values): 0.968 | normalized growth (locus YHR142W, strain chs7, hits give low values): 0.983 | normalized growth (locus YJL092W, strain hpr5, hits give low values): 1.01 | normalized growth (locus YJL095W, strain BCK1 (second series), hits give low values): 1.02 | normalized growth (locus YJL095W, strain BCK1, hits give low values): 1 | normalized growth (locus YJL115W, strain asf1, hits give low values): 1.03 | normalized growth (locus YJL129C, strain trk1, hits give low values): 1.01 | normalized growth (locus YJL154C, strain vps35, hits give low values): 1.03 | normalized growth (locus YJL164C, strain tpk1, hits give low values): 0.982 | normalized growth (locus YJL166W, strain qcr8, hits give low values): 0.968 | normalized growth (locus YJL187C, strain SWE1, hits give low values): 1.02 | normalized growth (locus YJR066W, strain TOR1, hits give low values): 0.924 | normalized growth (locus YKL160W, strain elf1, hits give low values): 0.982 | normalized growth (locus YKR026C, strain gcn3, hits give low values): 1.01 | normalized growth (locus YKR091W, strain srl3, hits give low values): 1.02 | normalized growth (locus YLL001W, strain dnm1, hits give low values): 1.01 | normalized growth (locus YLL026W, hits give low values): 1.01 | normalized growth (locus YLL041C, strain sdh2, hits give low values): 1.02 | normalized growth (locus YLR027C, strain aat2, hits give low values): 1.01 | normalized growth (locus YLR113W, strain HOG1, hits give low values): 0.986 | normalized growth (locus YLR221C, strain rsa3, hits give low values): 1 | normalized growth (locus YLR258W, strain gsy2, hits give low values): 1.01 | normalized growth (locus YLR262C, strain YPT6 (second series), hits give low values): 1.01 | normalized growth (locus YLR320W, strain mms22, hits give low values): 0.911 | normalized growth (locus YLR342W, strain FKS1, hits give low values): 1 | normalized growth (locus YLR357W, strain rsc2, hits give low values): 0.964 | normalized growth (locus YLR370C, strain arc18, hits give low values): 1.03 | normalized growth (locus YLR384C, strain iki3, hits give low values): 1.04 | normalized growth (locus YML120C, strain ndi1, hits give low values): 1.01 | normalized growth (locus YMR058W, strain fet3, hits give low values): 1.01 | normalized growth (locus YMR125W, strain sto1, hits give low values): 0.989 | normalized growth (locus YMR129W, hits give low values): 1.02 | normalized growth (locus YMR205C, strain PFK2, hits give low values): 0.981 | normalized growth (locus YMR231W, strain pep5, hits give low values): 1.03 | normalized growth (locus YMR307W, strain GAS1, hits give low values): 0.917 | normalized growth (locus YNL071W, strain lat1, hits give low values): 0.854 (active) | normalized growth (locus YNL128W, strain TEP1, hits give low values): 1.02 | normalized growth (locus YNL175C, strain NOP13, hits give low values): 0.993 | normalized growth (locus YNL183C, strain NPR1, hits give low values): 0.965 | normalized growth (locus YNL197C, strain WHI3, hits give low values): 0.998 | normalized growth (locus YNL209W, strain ssb2, hits give low values): 1.01 | normalized growth (locus YNL224C, strain SQS1, hits give low values): 1.01 | normalized growth (locus YNL248C, strain rpa49, hits give low values): 0.986 | normalized growth (locus YNL322C, strain KRE1 (second series), hits give low values): 1.02 | normalized growth (locus YNR049C, strain mso1, hits give low values): 1.02 | normalized growth (locus YOR001W, strain rrp6, hits give low values): 1 | normalized growth (locus YOR070C, strain gyp1, hits give low values): 1.02 | normalized growth (locus YOR080W, strain dia2, hits give low values): 1.02 | normalized growth (locus YOR083W, strain WHI5 (second series), hits give low values): 0.997 | normalized growth (locus YOR083W, strain WHI5, hits give low values): 0.979 | normalized growth (locus YOR106W, strain vam3, hits give low values): 0.987 | normalized growth (locus YOR231W, strain MKK1, hits give low values): 0.995 | normalized growth (locus YOR265W, strain rbl2, hits give low values): 1.01 | normalized growth (locus YOR270C, strain vph1, hits give low values): 1.01 | normalized growth (locus YOR290C, strain snf2, hits give low values): 0.995 | normalized growth (locus YPL051W, strain arl3, hits give low values): 0.977 | normalized growth (locus YPL055C, strain LGE1, hits give low values): 0.826 (active) | normalized growth (locus YPL078C, strain atp4, hits give low values): 0.985 | normalized growth (locus YPL106C, strain sse1, hits give low values): 1.01 | normalized growth (locus YPL240C, strain hsp82, hits give low values): 1.03 | normalized growth (locus YPL241C, strain CIN2, hits give low values): 1 | normalized growth (locus YPL256C, strain CLN2, hits give low values): 0.97
